# Assays:
# Assay type in all cases: functional
# [1] = molecular target: Solute carrier family 2, facilitated glucose transporter member 1 (Homo sapiens) (UniProt P11166); test: ST_JUDE_LEISH: Cytotoxicity at 2uM final concentration against transgenic Leishmania Mexicana promastigotes LmGLUT1 that are glucose transport deficient and complemented with the human glucose transporter GLUT1. Activity is measured by DNA content using SYBR green in vitro
# [2] = molecular target: Hexose transporter 1 (Plasmodium falciparum) (UniProt O97467); test: ST_JUDE_LEISH: Cytotoxicity at 2uM final concentration against transgenic Leishmania Mexicana promastigotes LmPfHT that are glucose transport deficient and complemented with the Plasmodium falciparum hexose transporter. Activity is measured by DNA content using SYBR green in vitro
# [3] = molecular target: Glucose transporter (Leishmania mexicana) (UniProt O61059); test: ST_JUDE_LEISH: Cytotoxicity at 2uM final concentration against transgenic Leishmania Mexicana promastigotes LmGT2 that are glucose transport deficient and complemented with the L. Mexicana glucose transporter 2. Activity is measured by DNA content using SYBR green in vitro
# Sequence of Solute carrier family 2, facilitated glucose transporter member 1 (Homo sapiens) (P11166 whole entry): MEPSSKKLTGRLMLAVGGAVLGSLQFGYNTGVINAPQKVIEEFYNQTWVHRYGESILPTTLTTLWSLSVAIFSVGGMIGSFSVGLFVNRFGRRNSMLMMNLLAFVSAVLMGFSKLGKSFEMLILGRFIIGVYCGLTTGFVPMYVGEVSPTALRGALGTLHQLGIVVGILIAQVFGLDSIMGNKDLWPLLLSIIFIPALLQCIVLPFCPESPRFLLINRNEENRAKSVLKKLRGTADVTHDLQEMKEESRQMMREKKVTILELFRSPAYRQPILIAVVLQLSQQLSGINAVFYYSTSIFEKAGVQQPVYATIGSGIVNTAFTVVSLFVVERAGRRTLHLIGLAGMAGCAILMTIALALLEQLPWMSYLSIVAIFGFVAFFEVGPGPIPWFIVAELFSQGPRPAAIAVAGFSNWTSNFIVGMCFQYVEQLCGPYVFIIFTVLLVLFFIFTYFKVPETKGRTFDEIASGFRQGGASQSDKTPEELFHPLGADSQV
Compound,inhibition [1],inhibition [2],inhibition [3]
C[C@@]12C[C@@H](Nc3nc(NCCc4ccc(O)cc4)nc(N4CCNCC4)n3)C[C@@H](C1)c1cccc(Cl)c1O2,-1.38%,-1.84%,2.14%
CN1CCN(CC(=O)Nc2cccc(-c3cccc(-c4nc5cc(F)ccc5[nH]4)c3)c2)CC1,0.82%,1.22%,3.51%
Cc1cccc2nc(-c3cccc(-c4cccc(NC(=O)Nc5ccc(Cl)cc5)c4)c3)[nH]c12,-3.06%,-0.68%,-1.91%
O=C(NCCN1CCC(c2ccncc2)CC1)c1ccc(Nc2nccc(Nc3ccc(Oc4ccccc4)cc3)n2)cc1,-0.62%,-0.94%,-1.34%
O=C(Nc1cccc(F)c1)c1ccc(C(=O)NC2CCN(CC3CCCCC3)CC2)cc1,1.87%,5.33%,1.84%
CCN(CC)CCCC(C)Nc1ccnc2ccc(-c3ccccc3)cc12 (centres undefined),-0.2%,-0.17%,1.04%
O=[N+]([O-])c1ccc(/C=N/Nc2cc(-c3ccccc3)nc3ccccc23)o1,9.16%,7.41%,5.71%
Cc1cc(NCC(c2ccccc2)c2ccccc2)nc(NCc2ccc(C(F)(F)F)cc2)n1,5.66%,6.13%,3.66%
COc1ccc(C)c(Nc2ccnc(Nc3ccc(-c4cnc[nH]4)cc3)n2)c1,2.85%,2.37%,3.29%
COc1cc(OC)c2c(c1Cl)O[C@]1(C2=O)C(=O)C(Cc2ccccc2)(Cc2ccccc2)C(=O)C[C@H]1C,2.41%,3.13%,2.6%
O=C(Cc1cccc(OCCCN(Cc2cccc(C(F)(F)F)c2Cl)CC(c2ccccc2)c2ccccc2)c1)NCc1ccco1,-1.28%,2.42%,-2.47%
O=C(Nc1ccc(Cl)cc1)Nc1ccc(-c2cccc(-c3nc4cc(F)ccc4[nH]3)c2)cc1,2.83%,4.68%,3.09%
CCN(CC)CCN(Cc1ccc(-c2ccc(C(F)(F)F)cc2)cc1)C(=O)Cn1c(SCc2ccc(F)cc2)nc(=O)c2sccc21,5.28%,2.81%,4.07%
O=C(Nc1ccc(Cl)c(C(F)(F)F)c1)c1ccc(Cl)c([N+](=O)[O-])c1,6.41%,3.41%,0.08%
CCC(C(=O)Nc1ccccc1)n1nc(-c2ccc(C)c(S(=O)(=O)N3CCCCC3)c2)ccc1=O (centres undefined),3.12%,4.1%,4.74%
CC(C)N1CCN(CCCCNc2c3ccccc3nc3ccccc23)CC1,33%,41%,22.3%
CC(C)COc1ccc(Cl)cc1Cc1ccc(-c2nc3ccc(Br)cc3[nH]2)o1,5.75%,5.74%,4.95%

Compound,inhibition [1],inhibition [2],inhibition [3]
O=C(C=Cc1ccc(Cl)c(Cl)c1)NCCCCCN1CCCC(CCCNC(=O)c2sc3ccccc3c2Cl)C1 (centres undefined),2.3%,1.22%,-0.49%
CSC1=NC(=Nc2ccccc2C)C2(CCC(C(C)(C)C)CC2)N1c1ccccc1Cl (centres undefined),-1.03%,-3.95%,-2.88%
CCN1C(=O)N(CCC(C)C)C2(CCN(Cc3ccc(OC)cc3O)CC2)C1=O,5.4%,3.01%,3%
Cc1cnc(Nc2cccc(CCN3CCOCC3)c2)nc1NC(C)C,9.35%,9.73%,2.69%
Oc1c(C(Nc2nc3ccccc3s2)c2ccccc2)ccc2cccnc12 (centres undefined),2.66%,3.92%,-1.54%
O=C(Nc1ccncc1)c1cn(-c2ccccc2)nc1-c1cccs1,5.19%,2.4%,3.52%
C=CCOc1ccc(CNC2CCN(Cc3ccccc3)CC2)cc1Br,2.99%,4.16%,0.3%
CN1CCC(NCc2ccc(-c3cnc(NCc4ccccc4)nc3)cc2)CC1,1.18%,4.31%,2.57%
COc1cc2nc(NCCN3CCOCC3)n3nc(-c4ccccc4)nc3c2cc1OC,8.12%,6.56%,5.62%
CC(C)(CNC(=O)C1CCN(CCOc2ccc(Cl)cc2)CC1)c1nc(-c2ccc(Cl)c(O)c2)c(-c2ccncc2)[nH]1,0.46%,1.55%,-0.21%
COC(=O)c1cc(C(O)CNC(C)CCc2cccc(F)c2)ccc1O (centres undefined),2.72%,2.7%,2.89%
CN(C)Cc1ccc2cc(NC(=O)c3ccc(-c4ccc(Cl)cc4)cc3)ccc2c1,-1.97%,3.04%,2.55%
Cc1[nH]c(C)c(-c2ccc(Oc3ccc(C(F)(F)F)cc3)cc2)c(=O)c1Br,3.22%,5.35%,3.05%
COc1cc(NC(=O)Nc2ccnc3ccccc23)cc(OC)c1,0.62%,-0.6%,1.16%
CC(=NNC(S)=NC(C)(C)C)c1ccccn1,65.9%,69.5%,49.6%
COC(=O)Cc1ccc(N)c2ccccc12,-0.85%,-0.46%,-2.13%
